Shown are actives, neighbours in structure and some others; about 2.7% of the full set was active somewhere.
Peg3 prom inh-1: Peg3 promoter-driven luciferase inhibitors, primary screen, cell-based, HeLa, luciferase luminescence; HeLa PEG-Prom luciferase reporter, overnight; inhibition, % at 20 µM; actives 1.7% (n = 360,000); AID 588405, 2011;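 active = inhibition of at least 50% at 20 µM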
Shn3 inh set2: reduction of Shn3 3'UTR firefly luciferase signal, primary screen, Schnurri-3 inhibitor project, cell-based, Clone20 osteoblasts, set 2; Clone20 osteoblast Shn3 3'UTR firefly luciferase, 24 h; inhibition, % at 12.5 µM; actives 0.52% (n = 360,000);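 active = mean inhibition of at least 75% with every replicate also reaching 75%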
KKLEB cytotox: cytotoxicity in KKLEB CF airway cells, primary screen, cytotoxicity control for CF NF-kB inhibitor project, cell-based, uHTS, fluorescence assay plates; KKLEB CF airway cells viability, ATPlite luminescence, overnight; hits give low values; cells stimulated with P. aeruginosa culture filtrate; activity change (cytotoxicity), % at 5 µM; actives 0.36% (n = 360,000);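 active = corrected activity change at or below -50% at 5 µM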
CF NFkB inh: inhibitors of PAF-induced NF-kB signaling, primary screen, cell-based, GFP fluorescence, uHTS; KKLEB NF-kB-GFP reporter, GFP fluorescence overnight; inhibition, % at 5 µM; actives 0.86% (n = 360,000); AID 588850, 2011;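 active = at least 50% inhibition at 5 µM, scaled per plate between neutral and stimulator controls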;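 note: PAF is a Pseudomonas aeruginosa culture filtrate used as stimulus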
HIF-2a block: HIF-2a reporter inhibitors, primary screen, luminescence, 786-0 RCC cells | inhibition, % at 18.8 µM | actives 0.72% (n = 360,000) | 786-0 RCC cells HIF-2a reporter, luciferase luminescence, overnight;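 active = inhibition of the luminescence signal of 40% or more relative to plate controls, in a single-dose primary screen at 18.75 µM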
MITF TRPM1 inh: inhibitors of MITF-dependent TRPM1 promoter reporter, primary screen, cell-based, SK-MEL-5, single point, luciferase; SK-MEL-5 TRPM1 promoter luciferase, 24 h; actives 0.83% (n = 330,000); inhibition, % at 12.5 µM;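 active = mean inhibition across replicates of 60% or more, whatever share of single replicates reaches that level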
Peg3 prom inh-2: Peg3 promoter reporter inhibitors, retest, confirmation, cell-based, HeLa, luciferase reporter, single concentration; shares compounds with Peg3 prom inh-1; HeLa PEG-Prom luciferase reporter, luminescence, overnight; inhibition, % at 20 µM; actives 84% (n = 1,300); AID 602417, 2012;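 active = at 20 µM dose, 40% or more inhibition averaged across four replicates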
A number is an active result; – = inactive; · = no result given.

SMILES	Peg3 prom inh-1	Shn3 inh set2	KKLEB cytotox	CF NFkB inh	HIF-2a block	MITF TRPM1 inh	Peg3 prom inh-2
CC(C)c1ccc(NC(=O)C2C3C=CC4(O3)C2C(=O)N(CCCN2CCOCC2)C4C(=O)NC2CCCCC2)cc1 (centres undefined)	–	–	–	–	–	–	·
Cc1ccc(C(=O)c2no[n+]([O-])c2C(=O)c2ccc(C)cc2)cc1	107	–	-76	100	–	79	100
O=C(Cn1cc(C(=O)C(F)(F)F)c2cc(Br)ccc21)N1CCOCC1	–	–	–	–	–	–	·
COc1ccc(NC(=O)NC2CCCc3ccccc32)cc1OC (centres undefined)	–	–	–	–	–	–	·
CCCCSc1nc(N)nc2c1ncn2C1OC(CO)C(O)C1O (centres undefined)	–	–	–	–	–	·	·
O=C1NC(=O)C(c2cccs2)(c2cccs2)N1	–	–	–	–	–	–	·
C=CCn1c(=NC(=O)c2ccc(S(=O)(=O)N3CCc4ccccc4C3)cc2)sc2cc(S(N)(=O)=O)ccc21	72.1	–	–	–	–	–	–
CCOc1ccc(NC(=O)Nc2cccc(C(=O)O)c2)cc1	85	–	–	–	88	94	75
CC(=O)c1cccc(NC(=O)CCc2nnc3ccc(NCc4ccc5c(c4)OCO5)nn23)c1	–	–	–	–	–	–	·
C=CCn1nc([N+](=O)[O-])nc1Sc1cccc2cccnc12	53.6	88.9	–	–	–	–	–
NC(Cc1ccc(F)cc1)c1csc(Nc2cc(Oc3ccccc3)ncn2)n1 (centres undefined)	79	–	–	–	–	·	83
O=C(Nc1ccccc1C(=O)Nc1nnc(C(F)(F)F)s1)c1ccccc1	59.1	–	-53.3	–	–	–	86.9
COc1cccc2c1OCC(C(=O)O)C2 (centres undefined)	–	–	–	–	–	–	·
CCOC(=O)c1sc2nc(CSc3ccccc3)nc(N3CCCN(C)CC3)c2c1C	64.8	–	–	–	–	–	94.1
COc1cccc2c1-c1c(O)cccc1C2=O	–	–	–	–	–	–	·
COc1ccccc1CN(C)C(=O)c1cc(-c2cccs2)nc2ccccc12	69.0	–	–	–	–	–	81.2
CCC/C=C1/CCCOC(C(=O)NCc2ccc(C)o2)(C(F)(F)F)C1 (centres undefined)	–	–	–	–	–	–	·
COc1ccc(C(=O)O/N=C(\N)c2ccccn2)cc1	98.8	–	–	–	–	80.5	91.9
COc1ccccc1-c1csc(NC(=O)c2cc(-c3cccs3)nc3ccccc23)n1	–	–	–	–	–	–	·
Cc1ccc(-c2nnc(-c3ccc(NC(=O)Cc4cccs4)cc3)o2)cc1	55	–	-77	71	–	–	–
COCCCN=C1NN=C(c2cc(C)n(-c3ccccc3F)c2C)CS1	–	–	–	–	–	–	·
CCCCNC(=O)C(C)N(CCN(C)C)C(=O)CCCN1C(=O)NC(c2ccc([N+](=O)[O-])cc2)C(C(=O)OCc2ccccc2)=C1C (centres undefined)	57	–	–	–	–	–	–
O=C(NC1CCN(S(=O)(=O)c2ccc(F)cc2)CC1)c1cccnc1	–	–	–	–	–	–	·
COc1ccc(C#Cc2c(-c3ccsc3)oc3ccc(N4CCOCC4)cc23)cc1	–	–	–	–	–	–	·
Cc1cc(C)c(NS(=O)(=O)c2ccccc2)c(C)c1	–	–	–	–	–	–	·
Cc1ccc(S(=O)(=O)NC(=O)C2(C)CCN2C(=O)CC2CCCCC2)nc1 (centres undefined)	–	–	–	–	–	·	·

Source: PubChem (several laboratories)
